{
  "source": "PubChem BioAssay AID463173",
  "about": "(ICCB-Longwood Screening Facility, Harvard Medical School, 2010)",
  "note": "In all, about 52,000 compounds went through this assay and about 4,300 (8.3%) were called active. For the sample, actives were picked, then their nearest neighbours and some compounds at random. A number with no mark means an inactive call. No stated cut-off is given here; in the data, active means survival mostly below about 52% (no sharp cut-off); inactive means mostly above about 56%.",
  "data": [
    {"tested_on": "DeltatarO mutant", "assay": "growth inhibition of S. aureus wild type versus tarO mutant, primary screen, teichoic acid synthesis inhibitors, RN4220, OD600 (AID 463173)", "details": "OD600, 18 h, hits give low values, screened at 18.75 µg/mL (by protocol)", "values": [
      {"smiles": "CCC(CC)C(=O)Nc1cccc(-c2nc3cccnc3s2)c1", "survival": "80%"},
      {"smiles": "COC(=O)C(NC(=O)CCc1c(C)nc2c(-c3ccccc3)c(C)nn2c1C)C(C)C", "note": "(stereo not drawn)", "survival": "109%"},
      {"smiles": "CC(C)COc1ccc(C(=O)Nc2scc(-c3ccc(Br)cc3)c2C(=O)OC(C)C)cc1", "survival": "53%"},
      {"smiles": "Cc1ccc2nc(NC(=O)CSc3nccn3-c3ccc(Cl)cc3)sc2c1", "survival": "71%"},
      {"smiles": "CCOc1ccccc1CNc1nc2nc(C)cc(C)n2n1", "survival": "97%"},
      {"smiles": "CCOc1ccc(NC(=O)CSc2ccc3ccccc3n2)cc1", "survival": "67%"},
      {"smiles": "COc1cc(NC(=O)N(Cc2ccco2)C2CCN(C(C)=O)CC2)cc(OC)c1OC", "survival": "134%"},
      {"smiles": "Cc1nc(-c2ccccc2)sc1-c1ccc(SCC(=O)Nc2ccc(F)cc2F)nn1", "survival": "19% (active)"},
      {"smiles": "CC(C)c1ccc(C2c3c(-c4ccccc4O)n[nH]c3C(=O)N2Cc2ccncc2)cc1", "note": "(stereo not drawn)", "survival": "88%"},
      {"smiles": "Cn1cnc(S(=O)(=O)N2CCC(C(=O)NCc3ccccc3Cl)CC2)c1", "survival": "118%"},
      {"smiles": "CCC(c1nnnn1CCc1ccccc1)N(Cc1ccco1)Cc1cc2cc(C)ccc2[nH]c1=O", "note": "(stereo not drawn)", "survival": "62%"},
      {"smiles": "C(#Cc1ccccc1)CN1CCCCC1", "survival": "107%"},
      {"smiles": "O=C(c1ccc2c(c1)N(Cc1ccccc1F)C(=O)c1ccccc1S2(=O)=O)N1CCCCCC1", "survival": "73%"},
      {"smiles": "O=C(NCCS(=O)(=O)N1CCN(c2ccccc2F)CC1)c1cc(=O)c2ccccc2o1", "survival": "71%"},
      {"smiles": "Cc1ccc2[nH]cc(C(c3ccccc3)c3ccc(Cl)s3)c2c1", "note": "(stereo not drawn)", "survival": "10% (active)"},
      {"smiles": "O=C(NCCc1ccccc1)c1ccc(Cn2c(SCc3ccc(F)cc3)nc3cccnc32)cc1", "survival": "95%"},
      {"smiles": "COc1ccc(-c2cc(C(F)(F)F)n3nc(C(=O)Nc4cccc(Cl)c4Cl)cc3n2)cc1OC", "survival": "123%"},
      {"smiles": "Cc1ccc(-c2nc3c4ccccc4n(Cc4cccc(Cl)c4)c(=O)n3n2)cc1", "survival": "123%"},
      {"smiles": "CCC(NC(=O)Nc1ccc(OC)c(OC)c1)c1c(-n2cccc2)sc2c1CCN(C)C2", "note": "(stereo not drawn)", "survival": "65%"},
      {"smiles": "CC(=O)c1ccc(NC(=O)C2CCC(CNS(=O)(=O)c3ccc4c(c3)CCCC(=O)N4)CC2)cc1", "note": "(stereo not drawn)", "survival": "73%"},
      {"smiles": "CCCn1c2ccccc2c2cnn(CC(=O)Nc3ccc(C)cc3Br)c(=O)c21", "survival": "94%"},
      {"smiles": "COc1cccc(CNC(=O)CN2C(=O)N(c3cccc(Cl)c3)S(=O)(=O)c3ccccc32)c1OC", "survival": "72%"},
      {"smiles": "O=C(CCCn1c(=O)c2ccccc2n(Cc2cccc(F)c2)c1=O)NCc1ccccc1Cl", "survival": "74%"},
      {"smiles": "COc1ccc(C(CN)c2c[nH]c3ccccc23)cc1", "note": "(stereo not drawn)", "survival": "107%"},
      {"smiles": "Cc1coc2c(C)c3oc(=O)c(CC(=O)N4CCCCC4)c(C)c3cc12", "survival": "79%"},
      {"smiles": "O=C(c1ccco1)n1nc(-c2ccc(Cl)cc2)nc1NCc1ccccc1", "survival": "74%"},
      {"smiles": "Cc1cc(C)c2c(=O)cc(C(=O)Nc3ccc(S(=O)(=O)N(C)Cc4ccccc4)cc3)oc2c1", "survival": "61%"},
      {"smiles": "CCCNC(=O)C1CCC(Cn2c(=O)c3sccc3n(CC(=O)N3CCC(C)CC3)c2=O)CC1", "note": "(stereo not drawn)", "survival": "73%"},
      {"smiles": "CC(Cc1ccccc1)N=C1NS(=O)(=O)c2ccccc21", "note": "(stereo not drawn)", "survival": "81%"},
      {"smiles": "CCCS(=O)(=O)Nc1cccc(-c2cn3ccsc3n2)c1", "survival": "134%"},
      {"smiles": "CC(C)COc1ccc(C(=O)N2CCC(c3nc4ccccc4s3)CC2)cc1", "survival": "17% (active)"},
      {"smiles": "CC1CCN(c2oc(-c3cccs3)nc2S(=O)(=O)c2ccc(Cl)cc2)CC1", "survival": "17% (active)"},
      {"smiles": "COc1ccc(-c2cc(C(=O)Nc3c(C)n(C)n(-c4ccccc4)c3=O)no2)cc1", "survival": "46% (active)"},
      {"smiles": "CC(NC(=O)CSc1n[nH]c(-c2ccccc2Cl)n1)c1nc2ccccc2[nH]1", "note": "(stereo not drawn)", "survival": "72%"},
      {"smiles": "COC(=O)c1ccc(NC(=O)CCNS(=O)(=O)c2cccc3nsnc23)cc1", "survival": "65%"},
      {"smiles": "CCn1c(=O)c(=O)n(CC)c2cc(N3CCCCC3)c(NC(=O)c3cccc(OC)c3)cc21", "survival": "85%"},
      {"smiles": "COCc1nc2ccccc2n1Cc1cccc(C)c1", "survival": "79%"},
      {"smiles": "COc1ccc(Cl)cc1NC(=O)NCCn1c(=O)oc2ccc(C)cc21", "survival": "46% (active)"},
      {"smiles": "Cc1ccc(S(=O)(=O)c2nnn3c2nc(NC2CCCCCC2)c2sccc23)cc1C", "survival": "-4% (active)"},
      {"smiles": "COc1ccc(N2CCN(C(=O)CNC3CC3)CC2)cc1", "survival": "74%"},
      {"smiles": "O=C(NCCCc1ccccc1)C1CCN(C(=O)N2CCOc3ccc(Cl)cc32)CC1", "survival": "46% (active)"},
      {"smiles": "Cc1ccccc1NC(=O)C(=O)NCC(c1ccc2c(c1)OCO2)N1CCN(c2ccccc2)CC1", "note": "(stereo not drawn)", "survival": "73%"},
      {"smiles": "COc1ccccc1CNC(=O)c1ccc2nc(CCc3ccccc3)oc2c1", "survival": "83%"},
      {"smiles": "Clc1ccc(-c2nnn3c2nc(N2CCCCC2)c2ccccc23)cc1", "survival": "25% (active)"},
      {"smiles": "O=[N+]([O-])c1cc(-c2nc(-c3ccccc3)no2)ccc1N1CCCC1", "survival": "63%"},
      {"smiles": "Cn1c(=O)n(C)c2cc(NS(=O)(=O)c3ccccc3)c(NCc3ccccc3)cc21", "survival": "68%"},
      {"smiles": "Cc1ccc(CNC(=O)CSc2ccc(-c3sc(-c4ccccc4)nc3C)nn2)cc1", "survival": "93%"},
      {"smiles": "CCOC(=O)c1c(NC(=O)c2cc(-c3cccc(OC)c3)on2)sc2c1CCCC2", "survival": "46% (active)"}
    ]}
  ]
}
